Laboratory results reported in PubChem BioAssay (Tox21).
Values without a mark were called inactive. Inconclusive results are not listed. A call without a number means that no potency is given here. The source made the active and inactive calls. Unless noted, the call rests on the fitted dose curve; in most records, active means well fitted curve in the direction sought with a large enough effect in the repeat runs; inconclusive means weak or mixed curves; inactive means no such curve, though single readings can be large; an effect the other way counts as inactive or inconclusive.

Tests used:
[1] = qHTS assay to identify small molecule agonists of H2AX (AID 1224845; active means well fitted activation curve with a large enough effect in the signal ratio in the repeat runs, not every such curve was filed as active; the % refers to the signal ratio)
Method in brief: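 Wild-type CHO-K1 cells plated overnight, then exposed 3 hr at 37C to compounds at 15 concentrations (0.76% DMSO). Lysed, then HTRF anti-pH2AX(S139)-cryptate/anti-H2AX-d2 detection after 24 hr at room temperature; emissions 665 and 620 nm.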

[2] = qHTS assay to identify small molecule agonists of the hypoxia (HIF-1) signaling pathway (AID 1224846; active means well fitted activation curve with a large enough effect in the signal ratio in the repeat runs, not every such curve was filed as active; the % refers to the signal ratio)
Method in brief: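 Measured by blue/green FRET after loading CCF4-AM: beta-lactamase expressed from a hypoxia response element in ME-180 cells. Test agents were delivered in DMSO and left 17 hrs; cells had been plated 5 hrs earlier in low-serum (0.5% dialyzed FBS) medium.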

[3] = qHTS assay to identify small molecule agonists of H2AX - cell viability counter screen (AID 1224847; calls by dose curve; further: top concentration of the series differs between compounds; nearly all actives have a fitted effect of over 30% in size)
Method in brief: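 Viability of CHO-K1 (wild type) cells after 3 hr compound exposure was measured by CellTiter-Glo luminescence.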

[4] = qHTS RealTime-Glo MT Cell Viability Assay in HepG2 cells - 24 hour (AID 1224867); further: nearly all actives have a fitted effect of over 50% in size
Method in brief: (§1)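 Cells + NanoLuc/prosubstrate dispensed (600 cells/well) → 5 h at 37 C/5% CO2 → compounds in DMSO transferred → 40 h incubation at 37 C, luminescence read at 0, 8, 16, 24, 32, 40 h.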

[5] = qHTS RealTime-Glo MT Cell Viability Assay in HEK293 cells - 32 hour (AID 1224868); further: nearly all actives have a fitted effect of over 50% in size; further: potency means the concentration at half of the fitted maximal effect
Method in brief: (§2)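 Tox21 10K qHTS, HEK293, 600 cells/well, RealTime-Glo reagent co-dispensed with cells; 5 h preincubation, compound by pintool, 37 C, luminescence at 0–40 h.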

[6] = qHTS RealTime-Glo MT Cell Viability Assay in HepG2 cells - 40 hour (AID 1224870); further: nearly all actives have a fitted effect of over 50% in size
Method in brief: (§3)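 HepG2 cells mixed with RealTime-Glo MT reagents (NanoLuc plus cell-permeant prosubstrate) were seeded at 600 cells/well, incubated 5 h at 37 C/5% CO2, then pinned with compounds in DMSO; nonlytic luminescence tracked viability during 40 h treatment.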

[7] = A CellTox Green Cytotoxicity Assay to monitor cytotoxicity in HEK293 cells - 40 hour (AID 1224871); further: nearly all actives have a fitted effect of over 45% in size
Method in brief: (§4)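 Each value comes from one timepoint of a single continuous run in which HEK293 cells with CellTox Green were exposed to compound for up to 40 h at 37 C, dye fluorescence rising with cell death.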

[8] = qHTS RealTime-Glo MT Cell Viability Assay in HEK293 cells - 16 hour (AID 1224872); further: nearly all actives have a fitted effect of over 50% in size; further: potency means the concentration at half of the fitted maximal effect
Method in brief: as §2

[9] = qHTS RealTime-Glo MT Cell Viability Assay in HepG2 cells - 8 hour (AID 1224873); further: nearly all actives have a fitted effect of over 55% in size
Method in brief: as §3

[10] = A CellTox Green Cytotoxicity Assay to monitor cytotoxicity in HEK293 cells - 24 hour (AID 1224875); further: series mostly up to about 77 µM; nearly all actives have a fitted effect of over 45% in size
Method in brief: as §4

[11] = A CellTox Green Cytotoxicity Assay to monitor cytotoxicity in HepG2 cells - 16 hour (AID 1224876); further: nearly all actives have a fitted effect of over 45% in size
Method in brief: (§5)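 Continuous culture of HepG2 cells with a membrane-impermeant DNA dye; rising fluorescence marks dead cells. Compound exposure lasted up to 40 h at 37 C, with reads every 8 h from 0 h.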

[12] = qHTS RealTime-Glo MT Cell Viability Assay in HepG2 cells - 32 hour (AID 1224877); further: nearly all actives have a fitted effect of over 55% in size
Method in brief: as §1

[13] = A CellTox Green Cytotoxicity Assay to monitor cytotoxicity in HepG2 cells - 24 hour (AID 1224878); further: nearly all actives have a fitted effect of over 45% in size
Method in brief: as §5

[14] = A CellTox Green Cytotoxicity Assay to monitor cytotoxicity in HepG2 cells - 40 hour (AID 1224879); further: nearly all actives have a fitted effect of over 40% in size
Method in brief: as §5

[15] = qHTS RealTime-Glo MT Cell Viability Assay in HEK293 cells - 0 hour (AID 1224880)
Method in brief: (§6)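 qHTS format; HEK293 cells with NanoLuc/prosubstrate reagent, 37 C/5% CO2 for 5 h pre-dosing; compounds 23 nL in DMSO; luminescence at each time point reflects viable cells.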

[16] = A CellTox Green Cytotoxicity Assay to monitor cytotoxicity in HEK293 cells - 32 hour (AID 1224881); further: nearly all actives have a fitted effect of over 40% in size
Method in brief: as §4

[17] = qHTS RealTime-Glo MT Cell Viability Assay in HEK293 cells - 40 hour (AID 1224874); settings: RealTime-Glo luminescence; max response: active compounds read low; further: nearly all actives have a fitted effect of over 50% in size
Method in brief: as §6

[18] = A CellTox Green Cytotoxicity Assay to monitor cytotoxicity in HEK293 cells - 0 hour (AID 1224869); further: nearly all actives have a fitted effect of over 50% in size
Method in brief: as §4

Compound	Potency [1]	outcome [2]	Potency [3]	Potency [4]	Potency [5]	Potency [6]	Potency [7]	Potency [8]	Potency [9]	Potency [10]	Potency [11]	Potency [12]	Potency [13]	Potency [14]	Potency [15]	Potency [16]	max response [17] [%]	Potency [18]
CC(C)OS(C)(=O)=O	inactive	inactive	inactive	inactive	inactive	inactive	inactive	inactive	inactive	inactive	inactive	inactive	inactive	inactive	inactive	inactive	–	–
Oc1ccc(I)cc1	inactive	inactive	inactive	inactive	inactive	inactive	inactive	inactive	inactive	–	inactive	–	inactive	inactive	–	inactive	-9.46	–
BrCC(Br)c1ccccc1 (stereo not given)	inactive	inactive	inactive	inactive	inactive	inactive	–	inactive	inactive	inactive	inactive	inactive	inactive	inactive	inactive	inactive	1.25	inactive
COc1ccc([N+](=O)[O-])cc1O	inactive	inactive	inactive	inactive	inactive	inactive	–	inactive	inactive	inactive	inactive	inactive	inactive	inactive	inactive	inactive	1.5	–
CC(=[OH+])/C=C(/C)[O-].CC(=[OH+])/C=C(\C)[O-].CC(=[OH+])/C=C(\C)[O-].[Al]	inactive	inactive	inactive	inactive	inactive	inactive	–	inactive	inactive	inactive	inactive	–	–	inactive	inactive	inactive	–	inactive
FC(Cl)(Cl)Cl	inactive	inactive	inactive	inactive	inactive	inactive	inactive	inactive	inactive	inactive	inactive	inactive	inactive	inactive	inactive	inactive	–	inactive
C[C@@H](Oc1ccc(Cl)cc1Cl)C(=O)O	inactive	inactive	inactive	inactive	inactive	inactive	inactive	inactive	inactive	inactive	inactive	–	–	inactive	inactive	inactive	0.534	inactive
NNC(=O)c1ccccc1	inactive	inactive	inactive	inactive	inactive	–	inactive	inactive	inactive	inactive	inactive	inactive	inactive	inactive	inactive	inactive	–	–
Nc1c(Oc2ccccc2)cc(O)c2c1C(=O)c1ccccc1C2=O	inactive	inactive	inactive	inactive	19 µM (active)	–	inactive	10.7 µM (active)	inactive	inactive	inactive	–	inactive	inactive	inactive	inactive	–	inactive
CCN	inactive	inactive	inactive	inactive	inactive	inactive	inactive	inactive	inactive	inactive	inactive	–	inactive	inactive	inactive	inactive	–	–
Fc1cccc(Cl)c1CCl	inactive	inactive	inactive	inactive	inactive	inactive	inactive	inactive	inactive	–	inactive	inactive	inactive	inactive	inactive	inactive	–	inactive
CCCCCCCCCBr	inactive	inactive	inactive	inactive	inactive	inactive	inactive	inactive	inactive	inactive	inactive	inactive	inactive	inactive	inactive	inactive	-6.03	–
CCCSP(=O)(OCC)SCCC	inactive	inactive	inactive	inactive	inactive	inactive	inactive	inactive	inactive	inactive	inactive	inactive	inactive	inactive	inactive	inactive	-0.268	inactive
O=[N+]([O-])c1cc(Cl)ccc1Cl	inactive	inactive	inactive	inactive	inactive	–	–	inactive	inactive	inactive	inactive	inactive	inactive	inactive	inactive	–	–	inactive
CC(C)CCCCCOC(=O)c1ccccc1C(=O)OCCCCCC(C)C	inactive	inactive	inactive	inactive	inactive	–	inactive	inactive	inactive	–	inactive	inactive	inactive	inactive	inactive	inactive	-3.2	–
